Most compounds without a hit are left out; they make up all but 2.7% or so of the library.
MPTP block = mitochondrial permeability transition pore inhibitors, primary screen, biochemical, isolated mouse mitochondria, absorbance; Ca2+ swelling absorbance, 30 min; inhibition, % at 10 µM; 360,000 tested, 1.4% active;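 active = inhibition of 50% or more, scaled per plate between neutral and stimulator controls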;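 note: 0% = DMSO wells given calcium and 100% = 1 mM EGTA wells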
CendR NRP1 mod = modulators of CendR peptide binding to NRP-1, primary screen, biochemical, fluorescence polarization, uHTS; Neuropilin-1 (Homo sapiens), O14786; FAM-RPARPAR peptide binding to NRP-1; inhibition, % at 25 µM; 360,000 tested, 0.85% active;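 active = inhibition or corrected inhibition above about 18%, plus a signal ratio from 0.5 to 1.5, limit read from the data, passing the limit was not always enough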
SKN-1 inh = suppressors of acrylamide-induced Pgst-4::GFP reporter in worms, primary screen, SKN-1 inhibitor project, whole organism, uHTS, GFP/RFP fluorescence ratio, strain VP596. C. elegans VP596 Pgst-4::GFP/RFP ratio, 24 h. inhibition, % at 21.8 µM. 360,000 tested, 0.49% active. AID 624304, 2012;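 active = interference check ratio from 0.5 to 1.5 plus GFP to RFP signal ratio inhibition reaching or exceeding a fixed threshold, cut at about 30% in these data, passing the limit was not always enough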
F508del corr = F508del CFTR correction, initial screen, CFBE line, single point; 350,000 tested, 0.36% active; CFBE cells, YFP halide quenching; stimulated with forskolin plus potentiator P3; % fluorescence drop versus neutral controls; activity (quench increase), % at 7.58 µM; AID 720511, 2013;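 active = mean added fluorescence quench of at least 8% versus neutral control, with both replicates also reaching 8%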;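 note: cells transiently co-express mutant CFTR-F508del with the halide-sensitive YFP; corrector assay measuring rescue of mutant channel to the surface after 24 h compound exposure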
ATG4B inh = ATG4B protease inhibitors, primary screen, biochemical, fluorescence, uHTS; Cysteine protease ATG4B (Homo sapiens), Q9Y4P1; ATG4B cleavage of LC3-PLA2, NBD-HPC fluorescence, 1 h; inhibition, % at 8.33 µM; 340,000 tested, 0.51% active; AID 504462, 2011; in the data active = inhibition above about 40%
Target sequence (Q9Y4P1 whole entry, looked up): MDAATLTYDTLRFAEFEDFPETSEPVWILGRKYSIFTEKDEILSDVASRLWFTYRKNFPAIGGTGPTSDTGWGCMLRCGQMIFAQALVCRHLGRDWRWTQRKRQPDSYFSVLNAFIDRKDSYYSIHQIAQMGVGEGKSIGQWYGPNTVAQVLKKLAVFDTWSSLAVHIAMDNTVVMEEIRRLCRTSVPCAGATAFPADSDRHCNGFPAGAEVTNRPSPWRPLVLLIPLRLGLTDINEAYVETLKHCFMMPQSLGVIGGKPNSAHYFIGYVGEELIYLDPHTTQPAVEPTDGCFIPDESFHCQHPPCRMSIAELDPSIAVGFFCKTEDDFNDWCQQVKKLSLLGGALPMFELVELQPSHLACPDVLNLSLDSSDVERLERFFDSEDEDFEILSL
The depositor's hits bear a star; nt = not tested or not shown; ! = not active in a repeat.

SMILES | MPTP block | CendR NRP1 mod | SKN-1 inh | F508del corr | ATG4B inh
CC(C)NC(=O)N(C)C[C@@H]1OCCCC[C@@H](C)Oc2ccc(NS(=O)(=O)c3cccs3)cc2C(=O)N([C@H](C)CO)C[C@@H]1C | nt | nt | nt | 0.9 | nt
O=C(C=Cc1cccs1)c1ccc(Cl)s1 | 0.5 | 9.1 | 41.4* | -2.0 | 2.5
Cc1cc(O)c(C(C)C)cc1NC(=O)Nc1ccc([N+](=O)[O-])cc1 | 15.4 | -4.3 | 43.8* | -1.2 | 1.9
C=C1CCN([C@@H](CC(C)C)C(=O)NCCCc2ccccc2)S(=O)(=O)c2ccccc21 | 20.2 | 30.2* | 0.5 | 0.6 | -6.4
Clc1ccccc1-c1nc(-c2cccnc2)no1 | -1.7 | 2.5 | 33.9* | nt | -9.8
COc1ccc(S(=O)(=O)NC(C)C(=O)NC2CC2)cc1C (stereo not drawn) | 0.0 | 28.2* | -2.0 | -0.6 | -2.5
CC(=O)n1cc([C@H]2C=C(C(=O)NCc3ccccc3)O[C@@H](OCCCCO)C2)c2ccccc21 | -2.1 | -20.3 | -15.6 | -0.2 | 4.4
COc1ccc(C2Nc3ccccc3C(=O)N2Cc2ccco2)cc1COc1ccc(F)cc1 (stereo not drawn) | 2.3 | -5.5 | 42.6* | nt | 0.0
COc1ccccc1C1C(C(=O)NCc2ccccc2)=C(C)Nc2ncnn21 (stereo not drawn) | -0.7 | -3.1 | 47.2* | nt | -1.5
O=[N+]([O-])c1ccc(-c2csc(N3CCc4ccccc4C3)n2)cc1 | 3.5 | -0.7 | 10.9 | nt | 6.4
C[C@@H]1CN([C@H](C)CO)S(=O)(=O)c2ccc(C#Cc3cccc(F)c3)cc2O[C@@H]1CN(C)S(=O)(=O)c1cn(C)cn1 | nt | nt | nt | 1.3 | nt
S=C(NCc1ccncc1)Nc1ccc(Cl)cc1 | 3.0 | -10.5 | 4.6 | nt | -6.5
O=C(NCCc1ccccc1)c1ccc2c(=O)[nH]c3c(C(=O)NCC4CCCO4)sc(=S)n3c2c1 (stereo not drawn) | -0.2 | -66.8 | -4.7 | -0.8 | 17.6
CCN(CC(=O)Nc1cccc(C(C)=O)c1)S(=O)(=O)c1ccc(C)cc1 | -2.1 | 42.9* | 4.7 | -2.7 | -0.6
Cc1ccc(C)c(OCCn2cc(C(=O)O)c3ccccc32)c1 | -0.8 | 1.6 | -0.5 | -0.9 | 3.2
CCOC(=O)c1sc(NC(=O)c2cccc(S(=O)(=O)N3CCN(C)CC3)c2)cc1C | 0.7 | -6.2 | -16.5 | nt | -10.7
Clc1cccc(CSc2ccc(-c3ccco3)nn2)c1 | 10.8 | -7.1 | 67.2* | -1.2 | -0.6
COC(=O)c1cc(C(=O)N2CCN(c3cccc(Cl)c3)CC2)cc([N+](=O)[O-])c1 | -1.2 | 2.6 | 11.6 | 8.7* | -3.2
CC1OC2CC(=O)OC2C2=C1C(=O)c1c(O)cccc1C2=O (stereo not drawn) | 10.0 | 38.0* | -2.6 | 7.0 | nt
CCC(=O)N1[C@@H]2CN(S(=O)(=O)c3ccccc3F)c3ccccc3[C@@H]2[C@@H]1CO | nt | nt | nt | 0.4 | nt
O=[N+]([O-])c1ccc(OCc2cnc(Cl)s2)cc1 | 1.7 | 3.2 | 54.1* | 2.0 | -7.0
O=C(CC1SC2=NCCN2C1=O)Nc1ccc(Cl)cc1 (stereo not drawn) | -0.3 | 27.0* | -15.3 | nt | 1.1
CN(C)CC#Cc1ccc([C@H]2[C@H]3CN(C(=O)C4CCCC4)CCCCN3[C@H]2CO)cc1 | nt | nt | nt | -0.8 | nt
CCCC(=O)Nc1ccc2c(c1)OC[C@@H](C)N(Cc1ccccc1OC)C[C@@H](C)[C@H](OC)CN(C)C2=O | nt | nt | nt | 0.6 | nt
S=C(Nc1ccccn1)c1ccccn1 | -4.2 | -11.4 | 39.4* | nt | nt
SMILES | MPTP block | CendR NRP1 mod | SKN-1 inh | F508del corr | ATG4B inh
N#Cc1ccc(-c2cccnc2)nc1SCC(=O)Nc1sc2c(c1C#N)CCC2 | -0.5 | -72.3 | 39.0* | 2.2 | 3.9
CCC(=O)N(C)C[C@H]1Oc2cc(-c3cccnc3)ccc2S(=O)(=O)N([C@@H](C)CO)C[C@@H]1C | nt | nt | nt | 0.5 | nt
O=C(Cc1ccncc1)NCC[C@@H]1CC[C@H](NC(=O)Nc2ccc(Cl)cc2)[C@H](CO)O1 | nt | nt | nt | -3.1 | nt
COc1ccc(-c2cccc(-c3nc(C(=O)NCC(F)(F)F)cc4c3[C@@H](CCO)N([S@](=O)C(C)(C)C)C4)c2)cc1 | nt | nt | nt | 0.1 | nt
CC(C)N(C(C)C)S(=O)(=O)c1ccc(N2CCc3ccccc3C2)nc1 | -2.1 | 30.4* | 3.5 | 1.1 | 6.8
CC(C)CCOP(=O)(c1ccc(N(C)C)cc1)C(Nc1ccccc1)c1ccc(N(C)C)cc1 (stereo not drawn) | 5.4 | -6.0 | -9.1 | 5.1 | -15.2
C=C1CCN([C@@H](CC(C)C)C(=O)O)S(=O)(=O)c2ccccc21 | -1.2 | 25.3* | 12.2 | 0.9 | 0.0
O=C(NCC1CC1)c1ccc(-c2cn[nH]c2)c2ccoc12 | -0.2 | 5.4 | 35.0* | 2.4 | nt
CC(C)NC(=O)Nc1ccc2c(c1)C(=O)N([C@@H](C)CO)C[C@@H](C)[C@H](CN(C)Cc1ccc(C(=O)O)cc1)OCCCC[C@@H](C)O2 | nt | nt | nt | 0.2 | nt
CN(CCOc1ccc(Cl)cc1)C(=O)c1cccc(S(=O)(=O)N2CCN(c3ccccc3)CC2)c1 | 20.8 | 7.3 | 9.5 | 8.6* | -8.2
COC(=O)C[C@H]1CC[C@H]2[C@@H](COc3ccc(NC(=O)c4cccc(OC)c4)cc3C(=O)N2C)O1 | nt | nt | nt | 2.1 | nt
CO[C@@H]1CN(C)C(=O)c2cc(NC(=O)NC(C)C)ccc2OC[C@H](C)N(CCC(F)(F)F)C[C@H]1C | nt | nt | nt | 1.3 | nt
CCOc1cc2c(cc1OCC)C(C(=O)O)C(c1cc(OC)c(OC)c(OC)c1)N(C)C2=O (stereo not drawn) | 0.1 | 4.4 | 35.7* | nt | -17.0
C[C@@H]1CN([C@H](C)CO)C(=O)c2cc(C#Cc3cccnc3)cnc2O[C@H]1CN(C)Cc1ccccc1 | nt | nt | nt | 2.0 | nt
Cc1[nH]nc(N=CC2=C(O)CC(c3ccco3)CC2=O)c1-c1ccccc1 (stereo not drawn) | 1.1 | 6.3 | -7.6 | 1.8 | -8.2
Cc1ccc(-c2ccc3c(c2)O[C@H](CN(C)C(=O)Nc2ccc(C(F)(F)F)cc2)[C@@H](C)CN([C@@H](C)CO)S3(=O)=O)cc1 | nt | nt | nt | 8.7* | nt
C[C@H](CO)N1C[C@H](C)[C@H](CN(C)S(C)(=O)=O)OCCCC[C@H](C)Oc2ccc(NS(C)(=O)=O)cc2C1=O | nt | nt | nt | 2.0 | nt
O=C(Oc1cncc(Cl)c1)c1ccco1 | -0.9 | -1.3 | 39.2* | nt | -5.7
CCCNC(=O)N(C)C[C@H]1Oc2ncc(C3=CCCCC3)cc2C(=O)N([C@@H](C)CO)C[C@@H]1C | nt | nt | nt | -0.2 | nt
CCC(=O)N(C)C[C@H]1Oc2cc(-c3ccc(OC)cc3)ccc2S(=O)(=O)N([C@@H](C)CO)C[C@@H]1C | nt | nt | nt | 3.0 | nt
CN1CCN(C(=O)C[C@H]2C[C@H]3c4cc(NC(=O)NC5CCCC5)ccc4O[C@H]3[C@@H](CO)O2)CC1 | nt | nt | nt | 0.7 | nt
O=C(c1ccccc1)N1CC2(C1)[C@@H](c1ccccc1)[C@@H](CO)N2C(=O)CC1CC1 | nt | nt | nt | -1.9 | nt
Clc1ccccc1-c1nc(-c2ccncc2)no1 | -1.1 | 2.3 | 45.9* | 5.2 | 6.1
